Shown are actives, neighbours in structure and some others; about 0.33% of the full set was active somewhere.
IDH1 R132H inh: inhibitors of human mutant IDH1 R132H | O75874 | IDH1-R132H enzyme, NADPH consumption, diaphorase/resazurin fluorescence | Potency, µM (top dose mostly 76.6 µM), without a hit: at the highest dose activity change, negative = inhibition, hits mostly inhibitors | actives 0.093% (n = 390,000) | AID 602179; also: nearly all actives have a fitted effect of over 65% in size
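IDH1-R132H (0.5 ug/mL dispensed) in pH 7.5 Tris buffer was preincubated 30 min with compound, then given a substrate mix of 0.016 mM NADPH and 2 mM alpha-KG for 80 min at room temperature; remaining NADPH was read by diaphorase/resazurin fluorescence.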
GLS inh: glutaminase GLS (human) inhibition; actives 0.21% (n = 410,000); GLS enzymatic activity, qHTS titration; Potency, µM (doses to about 45.5 µM), inactives show top-dose activity change, negative = inhibition, hits mostly inhibitors; AID 624170; O94925
Target sequence (O94925 whole entry, looked up): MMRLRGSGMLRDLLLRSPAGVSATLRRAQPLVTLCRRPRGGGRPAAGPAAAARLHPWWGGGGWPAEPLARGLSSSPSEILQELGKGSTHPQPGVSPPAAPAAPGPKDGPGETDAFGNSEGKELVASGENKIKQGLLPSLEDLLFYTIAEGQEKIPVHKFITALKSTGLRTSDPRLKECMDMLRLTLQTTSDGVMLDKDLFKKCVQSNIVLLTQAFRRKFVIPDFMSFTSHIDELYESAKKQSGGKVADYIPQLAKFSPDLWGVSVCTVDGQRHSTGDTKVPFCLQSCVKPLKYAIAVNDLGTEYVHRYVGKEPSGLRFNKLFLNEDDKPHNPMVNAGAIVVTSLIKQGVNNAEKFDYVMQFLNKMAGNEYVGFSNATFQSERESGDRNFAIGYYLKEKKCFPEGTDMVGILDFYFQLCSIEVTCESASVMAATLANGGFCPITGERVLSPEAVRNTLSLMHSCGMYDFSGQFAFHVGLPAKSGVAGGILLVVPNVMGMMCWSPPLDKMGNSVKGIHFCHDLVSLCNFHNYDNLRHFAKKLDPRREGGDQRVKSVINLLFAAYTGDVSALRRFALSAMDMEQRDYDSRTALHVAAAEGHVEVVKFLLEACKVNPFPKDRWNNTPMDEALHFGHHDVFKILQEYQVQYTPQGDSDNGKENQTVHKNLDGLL
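hKGA in 45 mM KH2PO4 (pH 8.2), 0.02% Tween-20 with compound, then 1mM L-Glutamine (stock as added) plus glutamate oxidase/HRP/Amplex red coupling mix. Fluorescence read initially and after 30 min at RT; signal change reflects glutamate formation.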
PGK inhibitor: T. brucei PGK inhibition | P07378 | PGK/GAPDH coupled, Kinase-Glo luminescence, 60 min | Potency, µM (titrated, usually from 57.5 µM), without a hit: top-dose activity change, negative = inhibition, hits mostly inhibitors | actives 0.043% (n = 380,000) | AID 602233; also: nearly all actives have a fitted effect of over 60% in size
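Recombinant glycosomal PGK reaction used 1,3-bisphosphoglycerate generated in-well by GAPDH (100nM final) in 100mM TEA pH 7.6, 5mM MgCl2, 0.01% Tween-20. After 60 minutes at room temperature, ATP was read by Kinase-Glo Plus luminescence end-point.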
Pin1 inh: human Pin1 inhibition | Q13526 | Potency, µM (highest dose often 115 µM), for inactives: top-dose activity, negative = inhibition, most hits filed as inhibitors | AID 504891 | actives 0.009% (n = 390,000) | Pin1 FP peptide displacement, HiFluor488, 10 min; active = well fitted inhibition curve with a large enough effect in the polarisation, with a control signal flat, not every such curve was filed as active; inconclusive = small, poorly fitted or top-dose-only effect, or effect the other way, or a change in a side signal; inactive = no such curve, though single readings can be large or run the other way; the % refers to the polarisation
The depositor's hits bear a star. Unless noted, calls follow the shape of the dose curve; as a rule, active = well fitted curve in the direction sought with a large enough effect; inconclusive = small, poorly fitted or top-dose-only effect, or another doubt; inactive = no such curve, though single readings can be large; an effect the other way counts as inactive or inconclusive. % is scaled to controls: 0 for no effect and ±100 for the full control effect; potency is read from the fitted curve at half-maximal effect.

CC(=O)c1ccc(N(C(=O)Cn2nnc3ccccc32)C(C(=O)NC2CCCCC2)c2cn(C)nc2C)cc1 (stereo not given) was read as IDH1 R132H inh 0%, GLS inh 2%, PGK inhibitor -5% and Pin1 inh 3%.
`O=C(/C=C/c1cccs1)Nc1nc(-c2ccccc2)cs1` gave IDH1 R132H inh -2%, GLS inh -18%, PGK inhibitor -5% and Pin1 inh 3%.
CCCCCCC(=O)O[C@@H]1CC[C@H]2[C@@H]3CCc4cc(O)ccc4[C@H]3CC[C@]12C was read as GLS inh -4%.
`CC1(C)CC(=O)C(C(c2ccc(F)cc2)C2C(=O)CC(C)(C)CC2=O)C(=O)C1` gave IDH1 R132H inh 0%, GLS inh -1%, PGK inhibitor inactive and Pin1 inh -4%.
COc1cc2[nH]c(=O)n(CCCCCC(=O)NCCc3ccccc3)c(=O)c2cc1OC was read as IDH1 R132H inh 3%, GLS inh -4%, PGK inhibitor inactive and Pin1 inh 0%.
O=C(N/N=C/c1ccoc1)c1cc(O)cc(O)c1 was read as IDH1 R132H inh 1%, GLS inh 13µM*, PGK inhibitor inconclusive and Pin1 inh inconclusive.
For CCOC(=O)N1CCN(c2cc(NCCC(=O)O)c3c4c(onc24)-c2ccccc2C3=O)CC1 the results were IDH1 R132H inh 1%, GLS inh 18µM*, PGK inhibitor inconclusive and Pin1 inh inconclusive.
`S=C(NCCCNc1ccc(Br)cn1)NCCCc1cnc[nH]1` gave Pin1 inh -2%.
Screening O=C(O)c1ccc2c(c1)C(=O)/C(=C/c1ccccc1)C2=O returned IDH1 R132H inh 2%, GLS inh 7.1µM* and PGK inhibitor -23%.
OCC1OC(O)C(O)C(O)C1O (stereo not given) was read as GLS inh -11%.
For CCOC(=O)N1CCN(c2c(F)cc3[nH]c(=S)[nH]c3c2Br)CC1 the results were IDH1 R132H inh 1%, GLS inh 7.1µM*, PGK inhibitor 1% and Pin1 inh 4%.
Cn1nnnc1SCC1=C(C(=O)O)N2C(=O)[C@@H](NC(=O)[C@H](OC=O)c3ccccc3)[C@H]2SC1 was read as GLS inh 22µM*.
Screening O=c1[nH]c(/C=C\c2ccc(O)c(O)c2)nc(O)c1[N+](=O)[O-] returned IDH1 R132H inh 0%, GLS inh 7.9µM*, PGK inhibitor -17% and Pin1 inh inconclusive.
Screening Oc1ccccc1C(Nc1nccs1)c1ccc2cccnc2c1O (stereo not given) returned IDH1 R132H inh -1%, GLS inh 16µM*, PGK inhibitor 5% and Pin1 inh -7%.
CC(C)CCNC(=O)c1ccc2c(c1)NC(=O)C(CS(=O)(=O)Cc1cccc(Br)c1)N2 (stereo not given) was read as IDH1 R132H inh 6%, GLS inh 1%, PGK inhibitor -9% and Pin1 inh 54%.
`Cc1onc(-c2c(F)cccc2Cl)c1C(=O)N[C@@H]1C(=O)N2[C@H]1SC(C)(C)[C@H]2C(=O)O` gave GLS inh 3.5µM*.
`CC1CCN(S(=O)(=O)c2ccc3c(c2)CCC(=O)N3CC(=O)Nc2cccc(C#N)c2)CC1` gave IDH1 R132H inh -15%, GLS inh -6%, PGK inhibitor 14µM* and Pin1 inh inconclusive.
Screening OCC1OC([S-])[C@H](O)C(O)C1O.[Au+] (stereo not given in full) returned GLS inh 11µM*.
Screening CC(C)C[C@@H](CN)NC(=O)c1nc[nH]c1C(=O)N[C@@H](Cc1c[nH]c2ccccc12)C(=O)CNC[C@H](C)NC(=O)c1nc[nH]c1C(=O)N[C@@H](CC(=O)O)C(=O)O returned IDH1 R132H inh -1%, GLS inh inconclusive, PGK inhibitor 3% and Pin1 inh -12%.
`Cc1ccc(NS(=O)(=O)c2ccc(N3CCCC3=O)cc2)cc1C` gave Pin1 inh 2%.
`COc1cc2c(cc1O)CCN[C@@]21CS[C@H]2c3c(OC(C)=O)c(C)c4c(c3C(COC1=O)N1C2C2c3c(cc(C)c(OC)c3O)CC([C@@H]1O)N2C)OCO4` (stereo not given in full) gave GLS inh 22µM*.
Screening CC(=O)C(=Cc1ccc(Cl)cc1)C(=O)c1ccccc1 returned GLS inh -28%.
For CC(=O)N(CCC(Cc1ccccc1)c1ccc2c(c1)OCO2)Cc1ccc(Cl)cc1 (stereo not given) the results were IDH1 R132H inh 7.4µM*, GLS inh -3%, PGK inhibitor -6% and Pin1 inh inconclusive.
For CC[C@]1(O)C[C@H]2CN(CCC3=c4ccccc4=N[C]3[C@@](C(=O)OC)(c3cc4c(cc3OC)N(C)[C@H]3[C@@](O)(C(N)=O)[C@H](O)[C@]5(CC)C=CCN6CC[C@]43[C@@H]65)C2)C1 the results were GLS inh 15%.
`CC(C)c1ccc(N2C(=O)/C(=C/N(C)C)SC2=S)cc1` gave IDH1 R132H inh 13µM*, GLS inh 0%, PGK inhibitor -17% and Pin1 inh inconclusive.
Screening CO[C@@H]1[C@@H]([C@H](C)[C@@H]2O[C@@]3(CC[C@@](C)([C@H]4CC[C@@](C)([C@H]5O[C@H]([C@H]6O[C@](C)(O)[C@H](C)C[C@@H]6C)C[C@H]5O[C@H]5C[C@@H](OC)[C@H](OC)[C@@H](C)O5)O4)O3)C[C@@H](O)[C@@H]2C)O[C@@](O)(CC(=O)O)[C@H](C)[C@H]1OC returned GLS inh -1%.
Screening CC(C)=CCC/C(C)=C\CC/C(C)=C\CC/C(C)=C\CC1=C(C)C(=O)c2ccccc2C1=O returned GLS inh -12%.
`Cc1cccc(CS(=O)(=O)CC2Nc3ccc(C(=O)NCc4ccccc4)cc3NC2=O)c1` (stereo not given) gave IDH1 R132H inh 2%, GLS inh 10µM*, PGK inhibitor inactive and Pin1 inh 35%.
For O=C(CCCCCn1c(=O)[nH]c2ccccc2c1=O)NCc1ccccc1 the results were IDH1 R132H inh -5%, GLS inh 8.9µM*, PGK inhibitor inactive and Pin1 inh -3%.
For Cc1ccc(C(=O)O/N=C(\N)c2ccccn2)c(C)c1 the results were IDH1 R132H inh 4%, GLS inh 6%, PGK inhibitor 16µM* and Pin1 inh -3%.
`COc1ccc(-c2csc(N3CCC(C(N)=O)CC3)n2)cc1OC` gave Pin1 inh 6%.
CCc1ccc(S(=O)(=O)/N=C2\C=C(Nc3ccc(O)cc3)C(=O)c3ccccc32)cc1 was read as IDH1 R132H inh 12%, GLS inh 4.5µM*, PGK inhibitor inconclusive and Pin1 inh -7%.
`CCOc1cc(CNc2ccc(N3CCOCC3)cc2)cc(Br)c1OCC` gave IDH1 R132H inh 7%, GLS inh 13µM*, PGK inhibitor 1% and Pin1 inh 0%.
`N#Cc1ccc2sn(-c3ccccc3)c(=O)c2c1` gave IDH1 R132H inh -2%, GLS inh 6.3µM* and PGK inhibitor -6%.
Screening Cc1cc(C)nc(SCC(=O)Nc2ccc(Br)cn2)n1 returned IDH1 R132H inh 4%, GLS inh -2%, PGK inhibitor -8% and Pin1 inh 2%.
Cc1csc(NC(=O)COCC(=O)O)c1-c1nc2ccccc2s1 was read as IDH1 R132H inh 15%, GLS inh -28%, PGK inhibitor -6% and Pin1 inh inconclusive.
N#Cc1nc(Nc2cc(F)cc(F)c2)nc(Nc2cc(F)cc(F)c2)n1 was read as Pin1 inh 47%.

Source: PubChem BioAssay (National Center for Advancing Translational Sciences (NCATS))
